# Only some compounds are listed: those with a hit (about 1.1% of all), similar ones and a draw of the others.
# PrP UTR inh: suppresses PrP 5' UTR mRNA reporter expression; cell-based PrP 5' UTR mRNA reporter, plate reader; AID 488862; 340,000 tested, 0.35% active; inhibition, % (concentration not given with the values); in the data active means inhibition above about 52%; further: 0 = median of the neutral control wells
# PrPC surface inh: cell surface PrPC inhibition, primary TR-FRET screen; TR-FRET read-out; inhibition, % at 13.8 µM; AID 720596; 370,000 tested, 0.43% active; in the data active means inhibition above about 24%; further: 0% = median of the test wells and 100% = reference compound wells
# BJeLR lethal: BJeLR cell viability loss; inhibition, % (concentration not given with the values); BJeLR (HRASV12) viability, CellTiter-Glo ATP luminescence, 48 h; 300,000 tested, 0.17% active; AID 1554; in the data active means inhibition above about 50%
# MazF activator: MazEF (E. coli) toxin RNase activation; P0AE70; FAM/BHQ RNA-DNA oligo cleavage fluorescence, 5 h; activation, % at 20 µM; 350,000 tested, 0.32% active; in the data active means activation above about 50%
# Target sequence (P0AE70 whole entry, looked up): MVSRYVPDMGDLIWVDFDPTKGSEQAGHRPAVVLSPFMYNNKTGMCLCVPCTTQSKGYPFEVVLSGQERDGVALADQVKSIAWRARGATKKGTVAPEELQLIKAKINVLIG
# * hit, by the source's call; nt = no result shown; + = active, no number.
SMILES,PrP UTR inh,PrPC surface inh,BJeLR lethal,MazF activator
CCOC(=O)CC[C@H]1CC[C@]2(CCCN(S(C)(=O)=O)C2)O1,nt,9,nt,nt
COc1ccc(N(C(=O)CCl)C(C(=O)NCCc2ccccc2)c2cccs2)cc1 (stereo not drawn),-59,-5,114*,2
O=S(=O)(c1ccc(Cl)cc1)c1snnc1-c1ccccc1,-58,7,96*,-7
C/C(=C\CNc1ncnc2nc[nH]c12)CO,-10,4,-3,8
O=C1N=C(N2CCOCC2)S/C1=C/c1cccs1,-12,-11,13,8
Cc1cc(C2(c3ccc(O)c(C)c3)OC(=O)c3ccccc32)ccc1O,-18,2,-2,4
COc1ccc(/C=C2\SC(c3ccc(C)cc3)=NC2=O)cc1OC,0,-2,-16,+
COc1cc(C2C(C#N)=C(N)Oc3n[nH]c(-c4cccs4)c32)cc(OC)c1O (stereo not drawn),-11,3,1,60*
CCC1CCCCN1C(=S)NN=C(C)c1ccccn1 (stereo not drawn),nt,-11,nt,nt
O=C1C=CC2(O[C@H](c3ccccc3)[C@@H](c3ccccc3)O2)[C@H](Sc2ccccc2O)C1,36,89*,nt,-11
CC(C)(C)OC(=O)N1CC=C2C(C#N)=C(N)C(C#N)(C#N)[C@H](c3cccnc3)[C@H]2C1,-30,3,-2,125*
CCCC[C@H](C(=O)N(C)c1cccc(OC)c1)[C@@H](O)c1ccc(C(C)=O)cc1,nt,-1,nt,nt
O=C(OC12CCCN(C1)/C(=C/c1ccncc1)C2)c1ccc(F)cc1 (stereo not drawn),nt,-8,nt,nt
CC(=O)Nc1ccc(NC(=O)CN(C)CC(=O)Nc2ccccc2Br)cc1,-17,6,3,-3
CCOC(=O)C(C)Sc1nc(-c2ccccc2)nc2ccc(F)cc12 (stereo not drawn),-16,1,-4,3
Cc1cc(NC(=O)CCC(=O)N(Cc2ccco2)C(C(=O)NC2CCCC2)c2ccccc2C)no1 (stereo not drawn),-5,2,1,55*
CCOC(=O)/C=c1/s/c(=C\c2c(OC)ccc3ccccc23)c(=O)n1CC(=O)NCC1CCCO1 (stereo not drawn),8,-2,nt,184*
CCSc1nnc(N2C(=O)C(O)=C(C(=O)c3ccco3)C2c2cccc(OC)c2)s1 (stereo not drawn),-36,1,-8,65*
COc1ccc(/C=C(\C#N)C(=O)NCCc2ccccc2)cc1OCc1ccccc1,-23,-5,-14,84*
O=C(OCCNc1ccc(C(F)(F)F)cc1[N+](=O)[O-])c1cc2ccccc2oc1=O,-18,5,0,251*
CC1(C)CC(=O)C2=C(C1)OC(N)=C(C#N)[C@@H]2c1ccccc1[N+](=O)[O-],6,-2,11,78*
COc1ccc2ccccc2c1/C=N/NC(=O)c1cccc(Br)c1,-7,-2,5,2
CCCCc1c(-c2ccccc2OC)ncn1Cc1cccc(OC)c1,nt,2,nt,nt
CCCCOc1ccc(OCCCC)c2c1NC1(N2)C(=O)N(C(C)=O)c2ccccc21,-6,-6,5,105*
COc1ccc(Cn2cc(COC(=O)N3CCCC3)nn2)cc1,nt,2,nt,nt
SMILES,PrP UTR inh,PrPC surface inh,BJeLR lethal,MazF activator
O=c1c2c(n3nnnc3n1Cc1ccc(Cl)cc1)-c1ccccc1CC21CCCC1,nt,6,nt,nt
O=C(COC(=O)c1cc(-c2cccc3ccccc23)nc2ccccc12)NC1CCS(=O)(=O)C1 (stereo not drawn),-13,-3,-3,292*
COCCNc1nc(N)c([N+](=O)[O-])c(NC2CCCCC2)n1,-2,7,-3,4
O=C(Nc1c(-c2ccccc2)nc2ncccn12)c1ccc(F)cc1,nt,0,nt,nt
COC(=O)[C@]12CCCCC=C1N(Cc1ccc(OC)cc1)C(=O)[C@@H]2CC(=O)NCCc1ccccc1OC,nt,-4,nt,nt
CCCC(=O)N1CCC[C@]2(CC[C@@H](CCC(=O)OCC)O2)C1,nt,3,nt,nt
O=C1NC2C(=CC(O)C(O)C2O)c2cc3c(cc21)OCO3 (stereo not drawn),3,91*,nt,5
Cc1ccc(S(=O)c2ccc([N+](=O)[O-])c3nonc23)cc1 (stereo not drawn),nt,-3,nt,375*
C=CCN=C1NC(c2cccc(F)c2)C(C(=O)OC)=C(C)N1C (stereo not drawn),nt,-6,nt,nt
CC(=O)c1cc(-c2ccc(S(C)(=O)=O)cc2)c(=O)n2c1CCC2,nt,0,nt,nt
Oc1[nH]c2ccccc2c1N=Nc1cccc(Cl)c1,-53,-7,15,362*
COc1cc(NC(=O)C2Cc3ccccc3CN2S(C)(=O)=O)cc(OC)c1 (stereo not drawn),5,-2,-1,0
CCc1ccc(/C=C2\SC(=S)N(CCC(=O)NCCCN3CCOCC3)C2=O)cc1,-16,10,103*,-10
CN(C)C(=O)CCc1ccc2c3c([nH]c2c1)[C@]1(CCC2CCCC2)[C@@H](C(=O)N2CCOCC2)C[C@H](CC(=O)NC(C)(C)C)C(=O)N1CC3,-8,-10,nt,59*
O=C(Nc1ccc(C(F)(F)F)cc1)OC1CCC12CCCCC2 (stereo not drawn),nt,4,nt,nt
CC(=O)CSc1nc2cc3c(cc2cc1C#N)OCCO3,-17,-9,21,80*
O=C(Nc1cccc([N+](=O)[O-])c1)Nc1ccc2c(c1)CCC2,-39,-3,1,84*
CCNC(=O)N1CCN(c2ccc(N3CCN(Cc4ccccc4)[C@@H](C)C3)c(C)c2)[C@H](C)C1,nt,4,nt,nt
CCCCn1c(NC(=O)c2ccc(Br)o2)c(C(=O)OCC)c2nc3ccccc3nc21,-17,-1,nt,80*
Cc1cc(C)cc(NC(=O)NC2CCN(S(=O)(=O)c3ccc(F)cc3)CC2)c1,nt,6,nt,nt
O=C(NC1CCCCC1)C(c1cccnc1)N(C(=O)CCl)c1cccc(Cl)c1 (stereo not drawn),-4,0,89*,25
COC(=O)[C@]12C[C@H](CC(=O)NCc3ccccc3)C(=O)N(CCc3ccc(OC)c(OC)c3)C1=C[C@H](C1CCCC1)O[C@@H]2C,nt,-5,nt,nt
COC(=O)[C@]12C[C@H](CC(=O)NCCC(C)C)C(=O)N(CCC3=CCCCC3)C1=C[C@H](COCc1ccccc1)O[C@@H]2C,nt,-3,nt,nt
Cc1ccc(C(=O)Oc2oc(-c3ccccc3)nc2C=Nc2ccc(N(C)C)cc2)cc1,-99,-1,2,870*
CCOC(=O)N1CCN(c2ncnc3c2oc2nc(C(C)C)c4c(c23)CCC4)CC1,-20,-8,-9,55*
Nc1nc(Sc2ccc([N+](=O)[O-])c3nonc23)c2[nH]cnc2n1,10,-12,nt,60*
Cc1cccc(N2C(=O)NC(=O)/C(=C/c3cc4c(cc3[N+](=O)[O-])OCO4)C2=O)c1,-60,-6,3,537*
COc1cc(/C=C(\C#N)C(=O)NC2CCCCC2C)ccc1OS(=O)(=O)c1ccc(C)cc1 (stereo not drawn),-16,-2,84*,1
